# Measurements taken from PubChem BioAssay.
# What was measured:
# [1] = molecular target: Tumor necrosis factor receptor superfamily member 10B (Homo sapiens) (UniProt O14763); test: viability loss of caspase-8 NB7 cells with TRAIL – with/without TRAIL, luminescence panel, confirmation (AID 651596); details: NB7 neuroblastoma + caspase-8, TRAIL sensitization, NB7 Caspase-8, with TRAIL, mean of runs, at 10 µM, stronger effect = higher value
# [2] = as above; details: NB7 neuroblastoma + caspase-8, without TRAIL, NB7 Caspase-8, without TRAIL, mean of runs, at 10 µM
# Sequence of Tumor necrosis factor receptor superfamily member 10B (Homo sapiens) (O14763 whole entry, looked up): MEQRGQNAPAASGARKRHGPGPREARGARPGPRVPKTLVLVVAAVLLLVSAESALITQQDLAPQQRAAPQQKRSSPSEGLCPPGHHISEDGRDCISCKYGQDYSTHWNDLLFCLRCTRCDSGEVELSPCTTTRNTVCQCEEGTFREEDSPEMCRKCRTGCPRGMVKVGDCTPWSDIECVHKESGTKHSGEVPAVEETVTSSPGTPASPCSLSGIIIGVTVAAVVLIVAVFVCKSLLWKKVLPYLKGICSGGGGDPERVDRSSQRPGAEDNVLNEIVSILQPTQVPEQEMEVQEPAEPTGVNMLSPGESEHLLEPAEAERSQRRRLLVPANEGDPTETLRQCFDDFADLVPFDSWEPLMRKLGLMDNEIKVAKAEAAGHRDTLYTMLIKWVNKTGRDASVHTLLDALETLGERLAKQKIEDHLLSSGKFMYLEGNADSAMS
Structure (SMILES),activity [1] [%],activity [2] [%]
COn1c(SCc2cccc(Cl)c2)nc2ccccc2c1=O,52.4,26.3
O=C(Nc1nc2ccccc2[nH]1)c1cc2ccccc2o1,87.2,87
O=C(COc1ccccc1)Nc1cccc(-c2ccc(N3CCOCC3)nn2)c1,72.7,77.8
C(=N\NC1=Nc2cccc3cccc1c23)/c1ccccc1,34.3,14.2
Cc1ccc(-c2cc3nc4c(c(=O)n3[nH]2)CCCC4)cc1,55.2,54.7
Cc1nn(-c2ccccc2)c(C)c1/C=N/NC(=O)c1cc(C23CC4CC(CC(C4)C2)C3)[nH]n1,74.1,60
N#C/C(=C\c1cc(Cl)cc(Cl)c1O)C(=O)NC1CCCCC1,26.5,47.6
O=C(COc1ccc(/C=N/NC(=O)c2cc3ccccc3o2)cc1Br)Nc1ccccc1,93,96.8
N=c1cc(C2(O)CCCCC2)n2c(nc3ccccc32)s1,93.5,89
O=C(Oc1c(CN2CCOCC2)cc(Cl)c2cccnc12)c1ccccc1Br,53.5,52.8
COc1ccc(C(=O)Nc2ccc3[nH]ccc3c2)cc1,95.1,95.3
C#Cc1ccc(NC(=O)C2(C)CCN2C(=O)C2(c3ccccc3)CCCC2)cc1 (configuration not stated),91.3,84.6
CC1(C)N=C(N)N=C(N)N1CCCCc1ccccc1,63.6,68.3
Cc1cc(N/N=C\c2ccccc2)nc(-c2ccccc2O)n1,41.2,24.4
Cc1ccc(-c2nc(NC(=O)c3nn(C)cc3[N+](=O)[O-])sc2C)cc1C,98.1,99.1
O=C(Nc1cccc(Oc2ccc(C(=O)O)c(C(=O)O)c2)c1)c1ccc(-c2ccccc2)cc1,60.4,56
